# Test results from ChEMBL document CHEMBL3988442, “University of Dundee, Small-Polar-MMV Screening Library” (2021).
# Out of some 69,000 compounds screened, about 1,000 (1.4%) showed an effect of 50% or more. Many of the other results were omitted from the sample, so strong results are more common in it than they were.
# Test system: Leishmania donovani
# Assay: Leishmania intramacrophage assay
# Assay type: functional, organism-based
# Set-up: scale not given: in the data most compounds retested in dose-response had high values
structure (smiles),measurement,setting,value
Cc1cccc2c1N(C)C(=O)C21CC(=O)Nc2c1cnn2C(C)(C)C (configuration not stated),Percent Effect,"30.3 µM, […]",-18.37%
CN(C)c1ncccc1CNS(=O)(=O)c1ccc(F)c(F)c1,Percent Effect,30 µM,32.33%
COc1ccc(S(=O)(=O)NCc2cccnc2N(C)C)cc1,Percent Effect,30 µM,27.65%
CN(C)c1ncccc1CNS(=O)(=O)c1cc(F)cc(F)c1,Percent Effect,30 µM,13.05%
COc1ccc(S(=O)(=O)NCc2cccnc2N(C)C)cc1F,Percent Effect,"30 µM, 30.03 µM",58.31%
CCOC(=O)c1ccc(S(=O)(=O)NCc2cccnc2N(C)C)cc1,Percent Effect,30 µM,21.62%
CCOc1ccc(S(=O)(=O)NCc2cccnc2N(C)C)cc1,Percent Effect,"30 µM, 30.03 µM",61.25%
CC(C)CCN(C)Cc1ccccc1-c1nc(C(C)C)cc(=O)[nH]1,Percent Effect,"30.3 µM, […]",41.3%
CNc1cc2c(nn1)CCN(C(=O)c1coc(Br)c1)C2,Percent Effect,30 µM,-2.691%
COCCC1(CO)CCCN(Cc2cc(C(F)(F)F)ccc2F)C1 (configuration not stated),Percent Effect,"30.3 µM, […]",0.4261%
O=C(Nc1cccc(CN2CCC(CO)CC2)c1)c1cc(Cl)c[nH]1,Percent Effect,"30.3 µM, […]",28.48%
COCCNC(=O)Cn1cc2c(n1)c(C)nn2C,Percent Effect,"30.3 µM, […]",-28.68%
O=C(NCCSC1CCCC1)c1cc(C2CC2)on1,Percent Effect,"30.3 µM, […]",-5.763%
Cc1ccc2nc(C)cc(C(=O)NCc3csc(N(C)C)n3)c2c1,Percent Effect,"30.3 µM, […]",25.38%
COCCN(C)CC1CCCN1S(=O)(=O)Cc1ccccc1F (configuration not stated),Percent Effect,"30.3 µM, […]",-13.31%
O=C(CCO)N1CCOC2(CCCN(C(=O)c3ccco3)C2)C1 (configuration not stated),Percent Effect,"30 µM, 30.03 µM",-4.275%
CC(=O)N1CCCC2(C1)CN(c1nncs1)CCO2.O=C(O)C(F)(F)F (configuration not stated),Percent Effect,"30.3 µM, […]",42.05%
O=C(c1ccco1)N1CCCC2(C1)CN(c1nncs1)CCO2 (configuration not stated),Percent Effect,"30.3 µM, […]",54.73%
CO[C@@H]1CCN(S(=O)(=O)c2cccs2)[C@H]1Cc1cccnc1.O=C(O)C(F)(F)F,Percent Effect,"30.3 µM, […]",35.84%
Cc1cccc(C)c1OCC(=O)NS(=O)(=O)c1c(C)noc1C,Percent Effect,30 µM,12.57%
CC(C)S(=O)(=O)N1CCC(c2[nH]ncc2S(C)(=O)=O)C1 (configuration not stated),Percent Effect,"30.3 µM, […]",-8.157%
COc1ccc(-c2cc(CN)ccc2F)c(OC)c1OC,Percent Effect,"30.3 µM, […]",-7.273%
COc1ccc(-c2ccccc2CN)c(OC)c1,Percent Effect,"30.3 µM, […]",18.4%
COc1ccc(-c2ccccc2CCN)c(OC)c1OC,Percent Effect,"30.3 µM, […]",95.35%
CC(C)N1CC[C@@H]2[C@H](COCC3CC3)CN(C)C(=O)[C@@H]2CC1.O=C(O)C(F)(F)F,Percent Effect,"30.3 µM, […]",9.802%
CS(=O)(=O)c1ccc(NC(=O)NCCC2=CCCCC2)cc1,Percent Effect,"30.3 µM, […]",16.41%
Cn1cc(C(NCc2ccc(F)cc2)c2cccc(F)c2)cn1 (configuration not stated),Percent Effect,"30.3 µM, […]",7.526%
Cc1ccc(CNC(CN2CCN(C)CC2)c2ccccc2)cc1 (configuration not stated),Percent Effect,"30 µM, 30.03 µM",94.58%
Cl.O=C(NCc1ccc(F)cc1)N1CCN(CC(O)C2CC2)CC1 (configuration not stated),Percent Effect,"30.3 µM, […]",10.63%
CNS(=O)(=O)c1cccc(C(C)NCc2ccc(F)c(F)c2)c1 (configuration not stated),Percent Effect,"30.3 µM, […]",11.11%
COc1ccc(CNC(Cn2cncn2)c2ccccc2)cc1C (configuration not stated),Percent Effect,"30.3 µM, […]",17.02%
Cc1ccc(CNC(c2ccccc2)c2nccn2C)cc1.Cl (configuration not stated),Percent Effect,30 µM,-15.51%
O=C(NC(CN1CCCC1)c1ccccc1)c1c(O)cc(F)cc1F (configuration not stated),Percent Effect,"30.3 µM, […]",5.752%
Cc1ccc(CNC(c2ccccc2)c2nccn2C)cc1C (configuration not stated),Percent Effect,"30 µM, 30.03 µM",38.71%
Cc1ccc(CNC(=O)CN2CCN(CC(O)C3CC3)CC2)cc1.Cl.Cl (configuration not stated),Percent Effect,"30 µM, 30.03 µM",31.99%
O=C(O)C(F)(F)F.O=C1COC2(CCN(S(=O)(=O)C3CC3)CC2)CN1c1cccnc1,Percent Effect,"30.3 µM, […]",-7.696%
COc1ccc(C)nc1NC(=O)Cc1c(C)nn(C)c1C,Percent Effect,"30.3 µM, […]",1.753%
CC(C)NC(=O)c1ccc2nnc(C3CCN(S(C)(=O)=O)C3)n2c1 (configuration not stated),Percent Effect,"30.3 µM, […]",33.79%
CC(Cn1cncn1)NC(=O)N1CC2(CCCC2)c2ccccc21 (configuration not stated),Percent Effect,"30.3 µM, […]",3.028%
COc1ccc(C2CCCN2C(=O)NCCNc2ccccn2)cc1 (configuration not stated),Percent Effect,"30.3 µM, […]",69.63%
COc1ccc(C2CCCN2C(=O)NCCCn2cccn2)cc1 (configuration not stated),Percent Effect,"30.3 µM, […]",9.048%
COc1ccc(C2CCCN2C(=O)NCCNc2ncccn2)cc1 (configuration not stated),Percent Effect,"30 µM, 30.03 µM",9.2%
CC(=O)c1cccc(-n2nc(C(C)=O)c(C(C)=O)c2C)c1,Percent Effect,"30.3 µM, […]",-0.2536%
COC[C@@]12CC[C@@H](N3CCOCC3)C[C@H]1CCN(c1ncccc1C)C2,Percent Effect,"30.3 µM, […]",25.83%
COC[C@@]12CC[C@@H](N3CCOCC3)C[C@H]1CCN(c1ncccc1F)C2,Percent Effect,"30.3 µM, […]",25.63%
COC[C@@]12CC[C@@H](N3CCOCC3)C[C@H]1CCN(c1ncccc1Cl)C2,Percent Effect,"30 µM, 30.03 µM",52.08%
CC(c1nccs1)N(C)C(=O)c1cc(CN(C)Cc2ccccc2)on1 (configuration not stated),Percent Effect,"30.3 µM, […]",13.49%
Cc1cnn(CC2CCCN2C(=O)c2cc(Cl)ccc2F)c1 (configuration not stated),Percent Effect,"30 µM, 30.03 µM",-5.128%
Nc1ncc2c(n1)CN(C1CCCC1)C2=O,Percent Effect,"30 µM, 30.03 µM",22.17%
CN1CCC(N2Cc3nc(N)ncc3C2=O)CC1,Percent Effect,"30.3 µM, […]",54.63%
CC1CCC(N2Cc3nc(N)ncc3C2=O)CC1 (configuration not stated),Percent Effect,"30.3 µM, […]",-33.84%
CCC1=NN2C(=N)/C(=C\c3cccn3-c3ccc(Cl)cc3)C(=O)N=C2S1,Percent Effect,"30.3 µM, […]",-2.316%
CCN1C(=O)CC[C@@H]2[C@H]1CCN2S(=O)(=O)Cc1ccc(C)cc1,Percent Effect,"30.3 µM, […]",17.88%
Cl.Fc1ccccc1Cn1c(C2CCNCC2)cc2cccnc21,Percent Effect,"30.3 µM, […]",43.21%
Cl.Fc1cccc(F)c1Cn1c(C2CCCNC2)cc2cccnc21 (configuration not stated),Percent Effect,"30.3 µM, […]",-15.48%
Cl.Fc1cccc(F)c1Cn1c(C2CCNCC2)cc2cccnc21,Percent Effect,"30.3 µM, […]",57.89%
Cc1nc(Nc2ncccn2)cc(C2CCN(CC(C)C)C2)n1 (configuration not stated),Percent Effect,"30.3 µM, […]",2.022%
CN1CSC[C@H]1C(=O)N1CCN(Cc2cccc(F)c2)CC1,Percent Effect,"30.3 µM, […]",4.358%
CN(Cc1nnnn1C1CC1)CC1COc2ccccc2O1 (configuration not stated),Percent Effect,"30.3 µM, […]",4.21%
Cc1cc(N(C)CC2COc3ccccc3O2)nc(N)n1 (configuration not stated),Percent Effect,"30.3 µM, […]",51.06%
COc1ccccc1OCCCN(C)c1cc(C)nc(N)n1,Percent Effect,"30.3 µM, […]",16.27%
CN(CC1COc2ccccc2O1)C(=O)C1=NN(C)C(=O)CC1 (configuration not stated),Percent Effect,"30.3 µM, […]",18.48%
CCN1CC(CN(C)c2cc(C)nc(N)n2)Oc2ccccc21 (configuration not stated),Percent Effect,"30.3 µM, […]",84.12%
Cc1cc(N(C)CCCn2cccn2)nc(N)n1,Percent Effect,"30.3 µM, […]",27.03%
Cc1cc(N(C)CC2COc3ccccc3O2)nc(C)n1 (configuration not stated),Percent Effect,"30.3 µM, […]",59.02%
CN(Cc1nc(CC2CC2)no1)CC1COc2ccccc2O1 (configuration not stated),Percent Effect,"30.3 µM, […]",-8.353%
Cc1csc(CN2CC(CO)Oc3ccccc32)n1 (configuration not stated),Percent Effect,"30.3 µM, […]",-4.409%
